Laboratory results from ChEMBL document CHEMBL4513146, “CO-ADD screening of Karazin Kharkiv National University (Ukraine) compounds”.
Potency and affinity values are given separately.

Key:
Klebsiella pneumoniae = details: Concentration 32 ug.mL-1;; ASSAY_TEST Inhibition of Bacterial Growth; detection method Absorption (OD600); MEDIA CAMHB; plate type 384well; NBS; CORNING #3640; time 18 hr
Candida albicans = details: Concentration 32 ug.mL-1; ASSAY_TEST Inhibition of Fungal Growth; detection method Absorption (OD530)
Cryptococcus neoformans = details: Concentration 32 ug.mL-1; ASSAY_TEST Inhibition of Fungal Growth; detection method Resazurin; Absorption (OD600-OD570); plate type 384well; NBS; CORNING #3640

SMILES | Inhibition (Klebsiella pneumoniae) [%] | Inhibition (Candida albicans) [%] | Inhibition (Cryptococcus neoformans) [%]
COc1ccc(NC(=O)Cn2nc3ccc(SCc4ccc(Cl)cc4)nn3c2=O)cc1 | 1.71 | 48.76 | -13.57
Cc1ccc(Cl)cc1NC(=O)Cn1nc2c(SC3CCCCC3)nccn2c1=O | 10.4 | -0.14 | -28.24
COc1ccc(-c2cc3c4nn(CC(=O)Nc5ccc6c(c5)OCO6)c(=O)n4ccn3n2)cc1 | 2.73 | 15.19 | -14.04
CCC(Sc1nnc2c(=O)n(-c3cccc(OC)c3)ccn12)C(=O)Nc1cc(F)ccc1F (centres undefined) | 2.62 | 1.66 | -8.66
Cc1ccc(NC(=O)Cn2nc3c(SCc4ccc(Cl)cc4)nccn3c2=O)cc1F | 7.4 | 3.39 | -12.99
CCOc1ccc(-n2ccn3c(SC(C)C(=O)Nc4ccc5c(c4)OCCO5)nnc3c2=O)cc1 (centres undefined) | 14.39 | 0.98 | -16.53
CC(C)c1ccc(N(Cc2ccccc2)S(=O)(=O)c2cccn3cnnc23)cc1 | 5.94 | 6.69 | -11.77
Cn1c(=O)c2ccc(C(=O)NC3CCCC3)cc2n2c(SCc3c(F)cccc3Cl)nnc12 | 14.92 | 3.13 | -23.81
Cc1nnc2c(=O)n(CC(=O)Nc3ccc(Br)cc3)c3ccccc3n12 | 3.12 | 2.53 | -1.52
CCCc1nnc2c(=O)n(CC(=O)Nc3ccc(Cl)c(Cl)c3)c3ccccc3n12 | 5.7 | 0.11 | -14.21
CCc1ccc(NC(=O)Cn2nc3n(Cc4ccco4)c(=O)c4sccc4n3c2=O)cc1 | -2.12 | 5.72 | -17.39
Cc1ccc(-c2cc3c4nn(CC(=O)Nc5cccc(Br)c5)c(=O)n4ccn3n2)cc1 | 10.81 | 6.28 | -43.73
COc1ccc(NC(=O)Cn2nc3c(Sc4cccc(C)c4)nccn3c2=O)cc1Cl | 5.17 | 12.08 | -20.89
COc1ccc(-n2ccn3c(=O)n(Cc4cc(C)ccc4C)nc3c2=O)cc1Cl | 9.01 | 1.96 | -5.13
Cc1nnc2c(=O)n(CC(=O)Nc3ccc(C(C)C)cc3)c3ccccc3n12 | 15.67 | 5.98 | -14.04
O=C(Cn1nc2c3cc(-c4ccccc4)nn3ccn2c1=O)N1CCCc2ccccc21 | 12.97 | -0.58 | -23.31
CCOC(=O)c1ccccc1NC(=O)Cn1nc2c3sc(N4CCCC4)nc3ncn2c1=O | 9.28 | 9.32 | -6
Cc1ccc(-c2cc3c4nn(CC(=O)NC5CCCC5)c(=O)n4ccn3n2)cc1C | 3.15 | 6.8 | -13.73
Cc1ccc(CNC(=O)CSc2nnc3c4cc(-c5ccc(F)cc5)nn4ccn23)cc1 | 11.62 | 2.7 | -29.65
Cc1cccc(Sc2nc3ccccc3n3c(=O)n(CC(=O)Nc4c(C)cc(C)cc4C)nc23)c1 | 10.9 | 0.56 | -23.88
COc1ccc(NC(=O)Cn2nc3c4cc(-c5ccc(C)c(C)c5)nn4ccn3c2=O)c(OC)c1 | -0.09 | 3.53 | -22.33
Cc1nnc2c(=O)n(CC(=O)Nc3cccc(Br)c3)c3ccccc3n12 | 7.61 | -0.15 | -11.02
COc1cccc(-n2ccn3c(SCC(=O)c4ccc(C)cc4)nnc3c2=O)c1 | 10.94 | 3.43 | -10.21
Cc1nnc2c(=O)n(CC(=O)Nc3ccccc3Br)c3ccccc3n12 | 8.13 | 2.04 | -7.03
CCCCN(C)c1ccc2nnc(CCc3nc(-c4ccc(C(F)(F)F)cc4)no3)n2n1 | 5.43 | 2.75 | -13.06
Cc1ccc(-n2ccn3c(=O)n(Cc4ccc(F)cc4)nc3c2=O)cc1C | 10.23 | 1.58 | -18.28
COc1ccc(-c2cc3c4nnc(SCC(=O)Nc5ccccc5Cl)n4ccn3n2)cc1 | 1.23 | 2.61 | -26.87
Cc1nnc2ccc(S(=O)(=O)N(Cc3cc(F)cc(F)c3)c3ccccc3)cn12 | 7.27 | 2.01 | -9.38
